Assay results as given in PubChem BioAssay (Tox21).
Inconclusive results are not listed. Activity calls are given as the source filed them. Calls follow the shape of the dose curve; as a rule, active = well fitted activation curve with a large enough effect; inconclusive = small, poorly fitted or top-dose-only effect; inactive = flat fitted curve, though single readings scatter.
% is scaled to controls: 0 for no effect and ±100 for the full control effect; potency is read from the fitted curve at half-maximal effect.

Assay: qHTS assay to identify small molecule phospholipidosis (PLD) inducers (AID 1259344)
Settings: HepG2 phospholipidosis, LipidTOX Red imaging, 24 h; series mostly up to 38.3 µM; PLD induction: at the top concentration
Description: National Center for Advancing Translational Sciences [NCATS]
Drug-induced Phospholipidosis (PLD) caused by cationic amphiphilic drugs is characterized by the appearance of unicentric or multicentric-lamellar bodies when viewed under electron microscope. Electron microscopy is the gold standard method for PLD detection, however, this method is time-consuming and labor intensive, making it unsuitable for evaluating a large set of compounds. A cell-based phospholipidosis assay has been developed using the LipidTox reagent in HepG2 cells and miniaturized into a 1536-well plate format. Drug induced phospholipid accumulation is stained with the LipidTox dyes in red color which then is determined using an automated high content screening system.
HepG2 cells are dispensed at 900 cells/3 uL/well into Collagen I-coated 1536-well black-wall/clear-bottom assay plates (Greiner Bio-One, Monroe, NC) using the Multidrop Combi 8 channel dispenser (Thermo Fisher, Waltham, MA, USA). The assay plates are incubated at 37 C for 4 hours to allow the cell attachment. 3 uL of 1:500 LipidTOX Red dye is added using the dispenser, and then 23 nL compounds are added via a Wako Pintool station (Wako Automation, San Diego, CA). Amiodarone, a known PLD inducer, was used as a positive control and DMSO was used as a negative control. The assay plates were then incubated at 37 C for 24 hours.
For fixations, 4 uL of 8% paraformaldehyde fixative solution containing 10 ug/mL Hoechst 33342 in Dulbecco's phosphate-buffered saline (DPBS) is added using a Kalypsys washer/dispenser (Kalypsys, San Diego, CA, USA). After incubation at room temperature for 30 min, the assay plates are washed once with DPBS using a Kalypsys washer/dispenser. The assay plates are then sealed and stored at 4 C before imaging. The fluorescence intensities (595 nm excitation, 615 nm emission for LipidTOX; 352 nm excitation, 461 nm emission for Hoechst 33342) are measured using an ImageXpress Micro Widefield High Content Screening System (Molecular Devices, Sunnyvale, CA, USA) with a 20x Plan Fluor objective. Images are acquired for one site in each well and analyzed with the MetaXpress software (Molecular Devices) using the Transfluor module. Several algorithmic outputs, such as pit count per well, pit count per cell, pit integrated intensity per well, and pit integrated intensity per cell, are used for quantitative image analysis for PLD.
In the case of `CCCSP(=O)(OCC)SCCC`, the “PLD induction” value is reported as 12.6% [at 78.4 µM] (inactive). With `O=c1oc2ccccc2c(O)c1Cc1c(O)c2ccccc2oc1=O` the “PLD induction” value was 2.51% [at 15.5 µM] (inactive). In the case of `CCOCCOC(C)=O`, the “PLD induction” value is reported as -4.86% [at 78.4 µM] (inactive). With `c1ccc2c(c1)OCC(C1=NCCN1)O2` (stereo not given) the “PLD induction” value was -1.23% (inactive). For `CNC(C)Cc1ccc2c(c1)OCO2` (stereo not given), the “PLD induction” value was 15.6% [at 78.4 µM] (inactive). For `COc1cc(N)c(Cl)cc1C(=O)NC1CN2CCC1CC2` (stereo not given), the “PLD induction” value was -0.309% (inactive). In the case of `Cn1cc(C2=C(c3cn(C4CCN(Cc5ccccn5)CC4)c4ccccc34)C(=O)NC2=O)c2ccccc21`, the Potency is reported as 1780 nM (active). For `Clc1ccc(C(c2ccc(Cl)cc2)C(Cl)(Cl)Cl)cc1`, the “PLD induction” value was 14.5% (inactive). For `Cc1c(Cl)c(=O)oc2cc(OP(=O)(OCCCl)OCCCl)ccc12`, the “PLD induction” value was 1.48% (inactive). In the case of `COc1ccc(OC)c(CC(C)N)c1` (stereo not given), the “PLD induction” value is reported as -1.01% [at 78.4 µM] (inactive). For `C[C@H]1O[C@@H](O[C@H]2[C@@H](O)C[C@H](O[C@H]3[C@@H](O)C[C@H](O[C@H]4CC[C@@]5(C)[C@H](CC[C@@H]6[C@@H]5CC[C@]5(C)[C@@H](C7=CC(=O)OC7)CC[C@]65O)C4)O[C@@H]3C)O[C@@H]2C)C[C@H](O)[C@@H]1O`, the Potency was 2000 nM (active). In the case of `Clc1ccc(CSC(Cn2ccnc2)c2ccc(Cl)cc2Cl)cc1` (stereo not given), the “PLD induction” value is reported as 0.886% [at 15.5 µM] (inactive). In the case of `CC[C@H]1C[C@@H]2C[C@H]3c4[nH]c5ccc(OC)cc5c4CCN(C2)[C@@H]13`, the “PLD induction” value is reported as 3.03% [at 78.4 µM] (inactive). In the case of `ClC1=C(Cl)[C@]2(Cl)[C@@H]3[C@@H]4C[C@@H]([C@H]5O[C@@H]45)[C@@H]3[C@@]1(Cl)C2(Cl)Cl`, the “PLD induction” value is reported as 3.77% [at 78.4 µM] (inactive). With `CCCCCCCCc1ccc(O)cc1` the “PLD induction” value was -6.96% [at 78.4 µM] (inactive). With `Nc1ccc(Sc2ccc(N)cc2)cc1` the “PLD induction” value was 1.73% [at 15.5 µM] (inactive). In the case of `CC1(C)CC/C(=C/c2ccc(Cl)cc2)C1(O)Cn1cncn1` (stereo not given), the “PLD induction” value is reported as 3.75% [at 78.4 µM] (inactive). In the case of `CC(C)Oc1cccc(NC(=O)c2ccccc2C(F)(F)F)c1`, the “PLD induction” value is reported as -3.64% [at 15.5 µM] (inactive). For `CC(=O)O[C@H]1CC[C@@]2(C)C(=CC[C@@H]3[C@@H]2CC[C@]2(C)C(=O)CC[C@@H]32)C1`, the “PLD induction” value was 16.9% [at 15.5 µM] (inactive). With `COC12CC[C@@]3(C[C@@H]1C(C)(O)C(C)(C)C)[C@H]1Cc4ccc(O)c5c4[C@@]3(CCN1CC1CC1)[C@H]2O5` (stereo not given in full) the “PLD induction” value was 3.84% [at 15.5 µM] (inactive). In the case of `C[C@@H]1O[C@@H](O[C@H]2C[C@@H](O)[C@]3(CO)[C@H]4[C@H](O)C[C@]5(C)[C@@H](C6=CC(=O)OC6)CC[C@]5(O)[C@@H]4CC[C@]3(O)C2)[C@H](O)[C@H](O)[C@H]1O`, the “PLD induction” value is reported as 6.7% (inactive). For `O=S(=O)(c1ccc(Cl)cc1)c1ccc(Cl)cc1`, the “PLD induction” value was 21.3% [at 78.4 µM] (inactive). For `Clc1ccc(COC(Cn2ccnc2)c2ccc(Cl)cc2Cl)cc1` (stereo not given), the “PLD induction” value was 10.9% (inactive). With `CN(C)[C@@H]1C(=O)C(C(N)=O)=C(O)[C@@]2(O)C(=O)C3=C(O)c4c(O)ccc(Cl)c4[C@@](C)(O)[C@H]3C[C@@H]12` the “PLD induction” value was -0.689% [at 15.5 µM] (inactive). For `CS(=O)(=O)c1ccc(C(=O)C2C(=O)CCCC2=O)c([N+](=O)[O-])c1`, the “PLD induction” value was -2.18% [at 78.4 µM] (inactive). In the case of `S=C(SSC(=S)N1CCCCC1)N1CCCCC1`, the PLD induction is reported as -4.77% [at 0.0123 µM] (inactive). For `CCCCCCCCCCCCCCCC[N+](C)(C)C`, the “PLD induction” value was -1.27% (inactive). For `FC(F)(F)c1cccc(C2=CCN(CCc3ccc4ccccc4c3)CC2)c1`, the “PLD induction” value was 0.389% (inactive). For `CC1CCC(C(C)C)C(OC(=O)c2ccccc2N)C1` (stereo not given), the “PLD induction” value was 3.68% (inactive). In the case of `C[C@H]1CC[C@@H]2[C@@H](C)[C@H]3[C@H](C[C@H]4[C@@H]5CC=C6CC(O[C@@H]7O[C@H](CO)[C@H](O)[C@H](O[C@@H]8O[C@H](CO)[C@@H](O)[C@H](O)[C@H]8O)[C@H]7O[C@H]7O[C@@H](C)[C@H](O)[C@@H](O)[C@H]7O)CC[C@]6(C)[C@H]5CC[C@]34C)N2C1` (stereo not given in full), the “PLD induction” value is reported as -2.1% (inactive). In the case of `CCCCCCCCCC[N+](C)(C)CCCCCCCCCC`, the “PLD induction” value is reported as -1.52% (inactive). For `Clc1ccc(CO/N=C(\Cn2ccnc2)c2ccc(Cl)cc2Cl)c(Cl)c1`, the “PLD induction” value was 18.3% (inactive). With `CC[C@H](C)[C@H]1O[C@]2(C=C[C@@H]1C)C[C@@H]1C[C@@H](C/C=C(\C)[C@@H](O[C@H]3C[C@H](OC)[C@@H](O[C@H]4C[C@H](OC)[C@@H](O)[C@H](C)O4)[C@H](C)O3)[C@@H](C)/C=C/C=C3\CO[C@@H]4[C@H](O)C(C)=C[C@@H](C(=O)O1)[C@]34O)O2` the “PLD induction” value was 2.55% (inactive). For `CN(C)CCc1c[nH]c2ccc(O)cc12`, the “PLD induction” value was -2.36% [at 78.4 µM] (inactive). In the case of `C[C@]12CC[C@@H]3c4ccc(OC(=O)N(CCCl)CCCl)cc4CC[C@H]3[C@@H]1CC[C@@H]2O`, the “PLD induction” value is reported as 3.48% (inactive). With `CCOC(=O)C1(c2ccccc2)CCN(CCC(C#N)(c2ccccc2)c2ccccc2)CC1` the Potency was “inactive”. In the case of `O=c1[nH]c2ccccc2n1CCCN1CCC(n2c(=O)[nH]c3cc(Cl)ccc32)CC1`, the “PLD induction” value is reported as 17.4% (inactive). In the case of `CN(C)CCc1c[nH]c2cccc(O)c12`, the “PLD induction” value is reported as -2.68% [at 78.4 µM] (inactive). With `Clc1ccc(CCC(Cn2ccnc2)Sc2c(Cl)cccc2Cl)cc1` (stereo not given) the “PLD induction” value was 15.6% [at 15.5 µM] (inactive). In the case of `CCCN(CCC)c1c([N+](=O)[O-])cc(S(N)(=O)=O)cc1[N+](=O)[O-]`, the “PLD induction” value is reported as -3.53% [at 78.4 µM] (inactive).
